In PubChem BioAssay (EPA / NIEHS):
Active and inactive are the calls of the source. The calls were made as follows: active = hit-call score of the fitted dose curve at least 0.9, where 1 is the maximum; inactive = score below 0.9.

Experiments:
[1] = ATG_CRE_CIS: Attagene CIS-FACTORIAL HepG2 Assay for human cAMP Responsive Element (CRE) binding protein 3 (AID 2282926); details: HepG2 CRE cis-reporter, Attagene multiplexed mRNA; actives raise or lower the signal
Method in brief: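 Endogenous CRE-binding activity in HepG2 is reported through a cis-regulated transfected reporter. Following a day of exposure, mRNA levels are determined by reverse transcription PCR and fluorescent fragment analysis; fits run in both directions versus DMSO.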

[2] = biological target: CCAAT/enhancer-binding protein beta (Homo sapiens) (UniProt P17676); assay: ATG_C_EBP_CIS: Attagene CIS-FACTORIAL HepG2 Assay for human CCAAT/Enhancer Binding Protein (C/EBP) beta (AID 2282927); details: HepG2 Attagene cis-factorial transcription factor reporter; actives raise or lower the signal
Method in brief: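 Endogenous transcription factor activity in human liver HepG2 cells is inferred from induction of a CEBPB-linked reporter mRNA. Exposure lasts 24 h; activity is fitted in both directions relative to DMSO.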

[3] = ATG_CMV_CIS: Attagene CIS-FACTORIAL HepG2 Assay for human CMV (Internal Marker) (AID 2282928); details: HepG2 CMV promoter reporter, transcription factor profiling; actives raise or lower the signal;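 also: endpoint acts as a background internal control marker rather than a target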
Method in brief: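 Endogenous transcription factor activity read in HepG2 via transfected cis-promoter reporter units. After 24 h dosing, reporter mRNA measured by RT-PCR/capillary electrophoresis; gain or loss of signal fit relative to DMSO.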

[4] = ATG_DR4_LXR_CIS: Attagene CIS-FACTORIAL HepG2 Assay for human Liver X Receptor (LXR), DR4 submotif (AID 2282929); details: HepG2 Attagene DR4 cis-reporter, mRNA transcription; actives raise or lower the signal
Method in brief: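 Measures endogenous transcription factor activity via a DR4-driven reporter transcript in human HepG2 cells. Compounds incubated 24 h; mRNA quantified by RT-PCR and capillary electrophoresis, analysed as gain or loss of signal versus DMSO.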

[5] = biological target: Aryl hydrocarbon receptor (Homo sapiens) (UniProt P35869); assay: ATG_Ahr_CIS: Attagene CIS-FACTORIAL HepG2 Assay for human Aryl Hydrocarbon Receptor (Ahr) (AID 2282930); details: HepG2 AhR cis-factorial reporter transcription; actives raise or lower the signal
Method in brief: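 Transient MRTU transfection of HepG2 → 24 h compound exposure → total RNA, oligo(dT) RT → PCR, 6-FAM extension, HpaI cut → CE fluorescence. DMSO = baseline; bidirectional curve fit.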

[6] = ATG_AP_1_CIS: Attagene CIS-FACTORIAL HepG2 Assay for human Activator Protein 1 (AP-1) (AID 2282931); details: HepG2 Attagene cis-factorial AP-1 reporter mRNA; actives raise or lower the signal
Method in brief: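 Bidirectional concentration-response fitting against DMSO controls. Underlying signal: reporter mRNA from cis-promoter constructs in transiently transfected HepG2, measured after 24 h by RT-PCR and capillary electrophoresis.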

[7] = ATG_AP_2_CIS: Attagene CIS-FACTORIAL HepG2 Assay for human Activator Protein 2 (AP-2) (AID 2282932); details: HepG2 AP-2 cis-reporter, Attagene transcription factor profiling; actives raise or lower the signal
Method in brief: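 HepG2, transient MRTU transfection, cis-regulated reporters; 24 h compound exposure; RNA isolated, RT-PCR, 6-FAM labelling, HpaI digest, CE fluorescence. DMSO = negative control/baseline, bidirectional fit.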

[8] = ATG_BRE_CIS: Attagene CIS-FACTORIAL HepG2 Assay for human Bone Morphogenetic Protein (BMP) Response Element (BRE) (AID 2282933); details: HepG2 BMP response element reporter, Attagene transcription factor profiling; actives raise or lower the signal
Method in brief: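 After a 24 h chemical treatment, transiently transfected HepG2 cells were lysed for RNA; reporter transcripts were quantified by fluorescent RT-PCR and capillary electrophoresis, normalised to DMSO.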

[9] = biological target: Retinoic acid receptor alpha (Homo sapiens) (UniProt P10276); assay: ATG_DR5_RAR_CIS: Attagene CIS-FACTORIAL HepG2 Assay for human Retinoic Acid Receptor Alpha (RARE), DR5 submotif (AID 2282934); details: HepG2 Attagene cis-factorial RARE DR5 reporter, mRNA; actives raise or lower the signal
Method in brief: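 Transient MRTU transfection of HepG2; 24 h compound treatment; TriZol RNA, oligo(dT) RT, PCR, FAM labelling, capillary electrophoresis. Bidirectional fit vs DMSO. Endogenous TF activity at DR5 RARE.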

[10] = biological target: Transcription factor E2F1 (Homo sapiens) (UniProt Q01094); assay: ATG_E2F_CIS: Attagene CIS-FACTORIAL HepG2 Assay for human E2F Transcription Factor 1 (AID 2282935); details: HepG2 Attagene cis-reporter, E2F reporter RNA transcripts; actives raise or lower the signal
Method in brief: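 Cis-element reporter mRNA induction in transiently transfected HepG2, 24 h exposure. Activity fitted in both directions relative to DMSO negative control.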

[11] = ATG_E_Box_CIS: Attagene CIS-FACTORIAL HepG2 Assay for human Enhancer Box (E-box) (AID 2282936); details: HepG2 E-box cis-reporter transcription, actives raise or lower the signal
Method in brief: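 Cells: HepG2 (human liver), transient MRTU transfection. Exposure 24 h. RNA → oligo(dT) RT → PCR → 6-FAM label → HpaI → CE. Activity fitted both directions relative to DMSO.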

[12] = ATG_M_61_CIS: Attagene CIS-FACTORIAL HepG2 Assay for M61 Transcription Factor (Internal Marker) (AID 2282937); details: HepG2 Attagene CIS-FACTORIAL M61 internal marker reporter; actives raise or lower the signal
Method in brief: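 Fluorescence from labelled cDNA fragments, separated by capillary electrophoresis, quantifies reporter induction. HepG2 cells bearing transiently transfected cis-promoter MRTUs were incubated with test chemical for 24 h; DMSO defined baseline for gain/loss fitting.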

CCAAT/enhancer-binding protein beta (Homo sapiens), sequence (P17676 whole entry, looked up): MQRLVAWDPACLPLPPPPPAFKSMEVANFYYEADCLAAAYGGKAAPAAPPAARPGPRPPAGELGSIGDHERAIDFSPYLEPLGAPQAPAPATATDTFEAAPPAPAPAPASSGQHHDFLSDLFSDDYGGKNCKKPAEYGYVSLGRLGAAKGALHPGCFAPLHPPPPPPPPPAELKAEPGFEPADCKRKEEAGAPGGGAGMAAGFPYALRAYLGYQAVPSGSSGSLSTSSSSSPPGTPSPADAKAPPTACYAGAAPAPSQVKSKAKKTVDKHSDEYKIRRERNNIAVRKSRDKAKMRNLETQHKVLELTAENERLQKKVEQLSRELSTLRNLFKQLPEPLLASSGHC
Aryl hydrocarbon receptor (Homo sapiens), sequence (P35869 whole entry, looked up): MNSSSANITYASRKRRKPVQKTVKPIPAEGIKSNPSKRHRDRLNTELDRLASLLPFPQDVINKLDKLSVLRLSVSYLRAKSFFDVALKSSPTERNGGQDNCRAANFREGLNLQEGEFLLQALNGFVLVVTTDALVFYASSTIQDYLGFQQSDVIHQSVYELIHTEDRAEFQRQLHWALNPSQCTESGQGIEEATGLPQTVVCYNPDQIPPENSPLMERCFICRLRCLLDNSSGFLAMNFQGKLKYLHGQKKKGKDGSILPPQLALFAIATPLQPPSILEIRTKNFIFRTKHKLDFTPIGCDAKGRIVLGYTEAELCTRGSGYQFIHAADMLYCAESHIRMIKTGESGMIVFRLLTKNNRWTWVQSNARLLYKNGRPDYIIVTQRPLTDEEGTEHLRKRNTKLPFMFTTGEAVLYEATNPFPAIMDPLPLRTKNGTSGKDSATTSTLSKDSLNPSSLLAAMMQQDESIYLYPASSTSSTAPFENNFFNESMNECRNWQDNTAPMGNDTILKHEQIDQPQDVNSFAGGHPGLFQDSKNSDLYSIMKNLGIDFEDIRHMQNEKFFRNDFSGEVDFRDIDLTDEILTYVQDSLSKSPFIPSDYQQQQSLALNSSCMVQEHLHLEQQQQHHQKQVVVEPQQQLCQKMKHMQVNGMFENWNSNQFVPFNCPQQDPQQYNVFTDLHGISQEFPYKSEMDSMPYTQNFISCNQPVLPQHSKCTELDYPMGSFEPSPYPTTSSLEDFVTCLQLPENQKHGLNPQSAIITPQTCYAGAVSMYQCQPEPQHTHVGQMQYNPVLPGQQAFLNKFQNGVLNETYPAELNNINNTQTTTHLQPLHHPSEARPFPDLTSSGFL
Retinoic acid receptor alpha (Homo sapiens), sequence (P10276 whole entry, looked up): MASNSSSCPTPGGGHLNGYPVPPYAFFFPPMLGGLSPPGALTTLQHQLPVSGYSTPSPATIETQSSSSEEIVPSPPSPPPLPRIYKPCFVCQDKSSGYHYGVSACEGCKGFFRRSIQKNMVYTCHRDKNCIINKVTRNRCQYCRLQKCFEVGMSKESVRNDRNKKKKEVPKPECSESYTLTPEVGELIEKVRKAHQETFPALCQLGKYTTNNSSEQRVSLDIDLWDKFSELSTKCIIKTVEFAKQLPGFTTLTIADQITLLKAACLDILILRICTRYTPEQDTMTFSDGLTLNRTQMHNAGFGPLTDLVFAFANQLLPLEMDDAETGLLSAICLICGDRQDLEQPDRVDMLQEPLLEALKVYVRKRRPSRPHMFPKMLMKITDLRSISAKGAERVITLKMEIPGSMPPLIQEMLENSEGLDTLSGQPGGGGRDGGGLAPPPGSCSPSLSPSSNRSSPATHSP
Transcription factor E2F1 (Homo sapiens), sequence (Q01094 whole entry, looked up): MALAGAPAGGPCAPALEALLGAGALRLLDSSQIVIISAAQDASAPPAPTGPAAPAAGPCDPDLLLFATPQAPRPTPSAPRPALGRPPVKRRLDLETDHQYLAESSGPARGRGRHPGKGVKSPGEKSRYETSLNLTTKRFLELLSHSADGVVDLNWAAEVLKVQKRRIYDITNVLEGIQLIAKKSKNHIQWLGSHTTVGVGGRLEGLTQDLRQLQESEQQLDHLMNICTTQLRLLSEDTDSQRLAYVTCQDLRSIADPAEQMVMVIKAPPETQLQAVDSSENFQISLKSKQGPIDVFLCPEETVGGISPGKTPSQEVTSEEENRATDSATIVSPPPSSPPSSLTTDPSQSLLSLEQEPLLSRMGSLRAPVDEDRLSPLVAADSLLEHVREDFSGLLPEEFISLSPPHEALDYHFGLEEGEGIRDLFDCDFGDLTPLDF

Structure (SMILES)	outcome [1]	outcome [2]	outcome [3]	outcome [4]	outcome [5]	outcome [6]	outcome [7]	outcome [8]	outcome [9]	outcome [10]	outcome [11]	outcome [12]	AC50 [1]	AC50 [2]	AC50 [3]	AC50 [4]	AC50 [6]	AC50 [11]	AC50 [5]	AC50 [8]
N#CCc1ccc(Cl)cc1	inactive	inactive	inactive	inactive	inactive	inactive	inactive	inactive	inactive	inactive	inactive	inactive	–	–	–	–	–	–	–	–
Nc1cccc(Cl)c1	inactive	inactive	inactive	inactive	inactive	inactive	inactive	inactive	–	inactive	inactive	inactive	–	–	–	–	–	–	–	–
CC(C)(c1ccc(OCC2CO2)cc1)c1ccc(OCC2CO2)cc1 (centres undefined)	–	–	–	–	inactive	–	inactive	inactive	–	inactive	–	inactive	36 µM (active)	51.6 µM (active)	49.2 µM (active)	25.9 µM (active)	53.9 µM (active)	52.4 µM (active)	–	–
c1ccc(N=NNc2ccccc2)cc1	inactive	inactive	inactive	–	–	–	inactive	–	inactive	inactive	inactive	inactive	–	–	–	115 µM (active)	80 µM (active)	–	5.92 µM (active)	123 µM (active)
COP(=S)(OC)Oc1ccc(Sc2ccc(OP(=S)(OC)OC)cc2)cc1	inactive	inactive	–	–	inactive	inactive	inactive	–	inactive	inactive	inactive	inactive	–	–	15.5 µM (active)	100 µM (active)	–	–	–	6.58 µM (active)
CCSC(C)CC1CC(=O)C(C(CC)=NOC/C=C/Cl)=C(O)C1 (centres undefined)	inactive	inactive	inactive	inactive	–	inactive	inactive	inactive	–	inactive	inactive	inactive	–	–	–	–	–	–	28.4 µM (active)	–
COC(=O)Cc1ccccc1	inactive	inactive	inactive	inactive	inactive	inactive	inactive	inactive	–	inactive	inactive	inactive	–	–	–	–	–	–	–	–
Nc1ccc(-c2ccc(N)c(Cl)c2)cc1Cl	inactive	inactive	–	inactive	–	inactive	inactive	inactive	–	inactive	inactive	inactive	–	–	2.15 µM (active)	–	–	–	6.23 µM (active)	–
ClCc1cccnc1	–	inactive	inactive	inactive	inactive	inactive	inactive	inactive	–	inactive	inactive	inactive	57 µM (active)	–	–	–	–	–	–	–
CCOP(=S)(OCC)Oc1ccc(S(C)=O)cc1 (centres undefined)	inactive	inactive	inactive	inactive	–	inactive	inactive	inactive	–	inactive	inactive	inactive	–	–	–	–	–	–	32.5 µM (active)	–
CN(CCCC(=O)c1cccnc1)N=O	inactive	inactive	inactive	inactive	inactive	inactive	inactive	inactive	–	inactive	inactive	inactive	–	–	–	–	–	–	–	–
Cc1cc(=O)[nH]o1	inactive	inactive	inactive	inactive	inactive	inactive	inactive	inactive	–	inactive	inactive	inactive	–	–	–	–	–	–	–	–
Nc1cccc2ccccc12	inactive	inactive	inactive	–	–	inactive	inactive	inactive	–	inactive	–	inactive	–	–	–	154 µM (active)	–	32.1 µM (active)	5.16 µM (active)	–
Clc1ccc(COC(Cn2ccnc2)c2ccc(Cl)cc2Cl)cc1 (centres undefined)	inactive	inactive	inactive	–	inactive	inactive	inactive	inactive	–	inactive	inactive	inactive	–	–	–	4.8 µM (active)	–	–	–	–
Clc1nc(Cl)nc(Cl)n1	inactive	inactive	inactive	inactive	–	inactive	inactive	inactive	–	inactive	inactive	inactive	–	–	–	–	–	–	69 µM (active)	–
O=C(c1ccccc1)C(Cl)Cl	inactive	–	–	–	inactive	–	inactive	inactive	inactive	inactive	–	inactive	–	–	28.7 µM (active)	8.03 µM (active)	53.4 µM (active)	10.9 µM (active)	–	–
COc1ccc(C=O)cc1	inactive	–	inactive	inactive	inactive	inactive	inactive	inactive	–	inactive	inactive	inactive	–	–	–	–	–	–	–	–
O=C(NCO)NCO	inactive	–	inactive	inactive	inactive	inactive	inactive	inactive	–	inactive	inactive	inactive	–	–	–	–	–	–	–	–
O=C(Cl)c1ccc(Cl)cc1	inactive	inactive	–	inactive	inactive	inactive	inactive	inactive	–	inactive	inactive	inactive	–	–	–	–	–	–	–	–
O=P(O)(O)CN(CP(=O)(O)O)CP(=O)(O)O	inactive	–	inactive	inactive	inactive	inactive	inactive	inactive	inactive	inactive	inactive	inactive	–	–	–	–	–	–	–	–
COc1ccc(C=O)cc1OC	inactive	–	inactive	inactive	inactive	inactive	inactive	inactive	inactive	inactive	inactive	inactive	–	–	–	–	–	–	–	–
CCCCC(CC)CO[N+](=O)[O-] (centres undefined)	inactive	inactive	–	inactive	inactive	inactive	inactive	inactive	–	inactive	inactive	inactive	–	–	–	–	–	–	–	–
CCCCOCCOC(C)=O	inactive	–	inactive	inactive	inactive	inactive	inactive	inactive	–	inactive	inactive	inactive	–	–	–	–	–	–	–	–
CC(C)c1cccc(C(C)C)c1O	inactive	inactive	inactive	inactive	inactive	inactive	inactive	inactive	–	inactive	inactive	inactive	–	–	–	–	–	–	–	–
CCCCP(CCCC)CCCC	inactive	inactive	–	inactive	inactive	inactive	inactive	inactive	–	inactive	inactive	inactive	–	–	–	–	–	–	–	–
COc1cccc(C=O)c1	inactive	inactive	–	inactive	inactive	inactive	inactive	inactive	–	inactive	inactive	inactive	–	–	–	–	–	–	–	–
Nc1ccc(N=Nc2ccc(-c3ccc(N=Nc4c(S(=O)(=O)O)cc5cc(S(=O)(=O)O)c(N=Nc6ccccc6)c(O)c5c4N)cc3)cc2)c(N)c1	inactive	inactive	inactive	inactive	inactive	inactive	inactive	–	–	inactive	inactive	inactive	–	–	–	–	–	–	–	4.8 µM (active)
CCOP(OCC)OCC	inactive	–	inactive	inactive	inactive	inactive	inactive	inactive	inactive	inactive	inactive	inactive	–	–	–	–	–	–	–	–
